# Screens as filed in PubChem BioAssay.
# Compounds with a hit are over-represented: about 19% of the library has one in this group of screens.
# TDP1 cell CPT: DT40-hTDP1 cell growth loss with CPT | chicken DT40 Tdp1-/-;hTDP1 cells + 20 nM CPT, ATP luminescence, 48 h | Potency, µM (highest dose often 46.2 µM), for inactives: at the highest dose activity change, negative = growth inhibition, most hits filed as inhibitors | 12% of 420,000 active | AID 686979; also: potency is read from the fitted curve at half-maximal effect; % is scaled to controls: 0 for no effect and ±100 for the full control effect; nearly all actives have a fitted effect of over 55% in size
#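 Chicken DT40 Tdp1-/- cells stably complemented with human TDP1 were seeded at 400 cells/well in medium containing 20 nM camptothecin, exposed to pin-transferred compounds, and grown at 37 °C for at least 48 hr. Viability was read as ATP luminescence.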
# DT40 TDP1 no CPT: qHTS for Inhibitors of human tyrosyl-DNA phosphodiesterase 1 (TDP1): qHTS in cells in absence of CPT; DT40 Tdp1-/- hTDP1 cells, no CPT, ATP luminescence, 48 h; AID 686978, 2013; Potency, µM (top dose mostly 46.2 µM), without a hit: at the top dose activity change, negative = growth inhibition, hits mostly inhibitors; 15% of 420,000 active; also: potency is read from the fitted curve at half-maximal effect; % is scaled to controls: 0 for no effect and ±100 for the full control effect; nearly all actives have a fitted effect of over 55% in size
#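 Cells were dispensed at 400 per well, compounds added by pin tool, plates incubated ≥48 hr at 37 °C, then CellTiter-Glo added for 30 min at room temperature before luminescence reading. Line: DT40 Tdp1-/- complemented with hTDP1; camptothecin omitted.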
# TGFb inhibitor: inhibitors of TGF-b signaling. HepG2 CAGA-GFP TGF-b/SMAD3 reporter, GFP fluorescence, 18 h; TGF-beta stimulated, 500 pg/mL final. Potency, µM (top dose mostly 46.1 µM), without a hit: top-dose activity, negative = inhibition, actives largely listed as inhibitors. 1.2% of 410,000 active; also: potency is read from the fitted curve at half-maximal effect; % is scaled to controls: 0 for no effect and ±100 for the full control effect; nearly all actives have a fitted effect of over 65% in size
#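 Inhibition of TGF-beta-driven CAGA-GFP reporter expression in HEPG2 cells is measured by cellular GFP fluorescence after 18 h stimulation with 500 pg/mL recombinant TGF-beta in 1% FBS medium at 37 degrees C.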
# HepG2 viability: HepG2 cytotoxicity, counter-screen for TGF-b inhibitors; HepG2 CAGA-GFP viability, ATP luminescence, 18 h; Potency, µM (titrated, usually from 46.1 µM), for inactives: top-dose activity change, negative = cytotoxicity, hits mostly cytotoxic; 0.76% of 410,000 active; also: potency is read from the fitted curve at half-maximal effect
#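 HepG2 CAGA-GFP cells (1000/well, DMEM with 1% FBS) received compound, then TGF-beta at 500 pg/mL final, and were incubated 18 hours at 37 degrees C. Viability was read by CellTiter-Glo luminescence. Media-only wells were set as complete cell-killing and DMSO as no toxicity.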
# TDP1 inh: TDP1 (human) enzyme inhibition; Q9NUW8; recombinant TDP1, AlphaScreen DNA substrate cleavage; Potency, µM (titrated, usually from 130 µM), for the others: top-dose activity change, negative = inhibition, most hits filed as inhibitors; 0.28% of 350,000 active; AID 485290; also: potency is read from the fitted curve at half-maximal effect; % is scaled to controls: 0 for no effect and ±100 for the full control effect; nearly all actives have a fitted effect of over 40% in size
# Target sequence (Q9NUW8 whole entry, looked up): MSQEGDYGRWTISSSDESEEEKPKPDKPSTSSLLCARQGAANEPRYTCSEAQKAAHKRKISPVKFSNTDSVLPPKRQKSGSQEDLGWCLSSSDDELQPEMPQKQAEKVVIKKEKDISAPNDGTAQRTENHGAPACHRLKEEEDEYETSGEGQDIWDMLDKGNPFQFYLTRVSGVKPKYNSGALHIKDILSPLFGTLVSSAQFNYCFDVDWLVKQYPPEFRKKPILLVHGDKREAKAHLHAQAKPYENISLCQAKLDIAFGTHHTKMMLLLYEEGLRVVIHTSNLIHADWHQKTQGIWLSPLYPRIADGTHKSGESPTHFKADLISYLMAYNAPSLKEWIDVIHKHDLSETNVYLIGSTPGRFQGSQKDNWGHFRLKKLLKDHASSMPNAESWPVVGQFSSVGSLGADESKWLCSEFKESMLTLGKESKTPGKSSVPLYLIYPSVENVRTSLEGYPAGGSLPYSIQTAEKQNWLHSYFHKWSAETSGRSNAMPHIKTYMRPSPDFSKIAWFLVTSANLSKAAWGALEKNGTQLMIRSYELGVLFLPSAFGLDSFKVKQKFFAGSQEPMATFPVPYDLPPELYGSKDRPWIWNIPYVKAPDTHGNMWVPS
#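 Recombinant human Tdp1 (E. coli-expressed, 1 nM final) preincubated with compounds 15 min at room temperature, then 5'-biotin/3'-phosphotyrosine-FITC DNA substrate (15 nM final) added for 5 min. AlphaScreen beads (10 ug/ml final) added 10 min; cleavage lowers signal.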
# IL-1B inflam inh: inflammasome signaling inhibition, IL-1 beta readout; activity change, % at 57.5 µM; AID 743279; 4.7% of 360,000 active; THP-1 LPS/ATP IL-1B secretion, AlphaLISA, 16 h; active compounds read low; in the data active = activity change below about -50%; inconclusive = mostly about -30% to -49%; also: % is scaled to controls: 0 for no effect and ±100 for the full control effect
#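 Secreted IL-1B measured by AlphaLISA bead assay after 16 h compound exposure of THP-1 cells; compounds (final up to 57.5 uM) added 1 h before LPS (250 ng/mL) and ATP (1.25 mM) stimulation; lower signal means less secretion.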
# Starred values were filed as active, the others as inactive; ? = inconclusive; / = no result given. Unless noted, calls follow the shape of the dose curve; as a rule, active = well fitted curve in the direction sought with a large enough effect; inconclusive = small, poorly fitted or top-dose-only effect, or another doubt; inactive = no such curve, though single readings can be large; an effect the other way counts as inactive or inconclusive.
SMILES,TDP1 cell CPT,DT40 TDP1 no CPT,TGFb inhibitor,HepG2 viability,TDP1 inh,IL-1B inflam inh
CCn1cc(S(=O)(=O)c2ccc(C)cc2C)c(=O)c2cc(F)c(N3CCCC3)cc21,?,?,?,-23%,2%,/
CC(CN(C)Cc1ccccc1)OC(=O)c1ccc(F)cc1 (stereo unspecified),15µM*,10µM*,-2%,0%,-3%,-8
Cc1ccc(S(=O)(=O)c2cn(C)c3cc(N4CCCC(C)C4)c(F)cc3c2=O)c(C)c1 (stereo unspecified),23µM*,23µM*,2%,5%,5%,/
CCc1ccc(NC(=O)c2cnn(-c3c(C)cccc3C)c2C2CCNCC2)cc1,?,23µM*,5%,-26%,2%,/
COc1ccc2[nH]c(=O)c(CN(C(=O)c3cccc(Cl)c3)c3ccccc3C)cc2c1,?,?,-7%,-24%,6%,/
C/C=C/COc1nc2c(c(=O)n(C)c(=O)n2C)n1C,23µM*,15µM*,8%,22%,0%,-6
Cc1c(C(=O)N(C)C)sc2c1c(=O)n(-c1ccc(Cl)cc1)c(=O)n2CC(=O)C(C)(C)C,-19%,?,?,-4%,4%,/
Cc1ccc(S(=O)(=O)N2CCCCC2)cc1NC(=O)CCCOc1ccccc1,?,21µM*,-2%,-9%,-12%,-4
COc1ccc(S(=O)(=O)NCC(c2ccc3c(c2)OCO3)N2CCN(c3ccccc3)CC2)cc1 (stereo unspecified),?,23µM*,1%,8%,5%,?
CO[C@H]1C[C@H](O[C@@H]2/C(C)=C/C[C@@H]3C[C@@H](C[C@]4(CC[C@H](C)[C@@H](C5CCCCC5)O4)O3)OC(=O)[C@@H]3C=C(C)/C(=N/O)[C@H]4OC/C(=C\C=C\[C@@H]2C)[C@]43O)O[C@@H](C)[C@@H]1O,-17%,-9%,/,/,/,/
COCCNc1nc2c(c(=O)n(Cc3ccc(OC)cc3)c(=O)n2C)n1C,-6%,-3%,8%,-4%,5%,46
CCN(C(=O)c1cc2c(=O)oc3ccccc3c2s1)c1ccccc1F,?,?,?,-5%,6%,/
COc1ccc(C(=O)NC(=C(Cl)Cl)S(=O)(=O)c2ccc(C)cc2)cc1,?,?,?,-43%,5%,-95*
Cc1ccc(S(=O)(=O)Oc2ccccc2/C=N/NC(=O)c2nn(C)cc2[N+](=O)[O-])cc1,?,16µM*,?,-1%,5%,?
COc1ccc(CNC(=O)Cc2c(C)c3c(cc(C)c4c(C)coc43)oc2=O)cc1,-3%,-5%,-6%,1%,-5%,/
CCCCN(CC)C(=O)Cn1nc(Cc2ccncc2)c2ccccc2c1=O,-10%,1%,-12%,-1%,/,-21
CCOc1ccc(-n2c(C)cc(/C=N\NC(=O)CC(=O)NC3CCCCC3)c2C)cc1,18µM*,13µM*,-28%,-14%,4%,-29
COc1cc(NS(=O)(=O)c2ccc(-c3cc(C)no3)cc2)cc(OC)c1,1.8µM*,2.1µM*,?,-31%,6%,/
O=C(NCc1cccnc1)/C(=C/c1ccc(-c2cccc(Cl)c2)o1)S(=O)(=O)c1ccccc1,?,?,?,-19%,6%,-106*
COc1cccc(C(C)(O)c2nc(-c3cc4ccccc4o3)cs2)c1 (stereo unspecified),16µM*,23µM*,8.9µM*,-80%,/,62
COc1cc(CNc2ncc(-c3ccc(Br)cc3)n2C)cc(OC)c1OC,10µM*,?,?,-4%,/,-6
CC1=C(C(=O)Nc2ccccc2)C(c2ccc(Br)cc2)n2nc(CCCO)nc2N1 (stereo unspecified),-4%,3%,-2%,-2%,/,/
C[C@H](NC(=O)CNC(=O)[C@@H](NC(=O)[C@H](Cc1ccccc1)NC(=O)CNC(=O)CNC[C@@H](N)Cc1ccccc1)[C@@H](C)O)C(=O)N[C@@H](CCCN=C(N)N)C(=O)N[C@@H](CCCCN)C(=O)N[C@@H](CO)C(=O)N[C@@H](C)C(=O)N[C@@H](CCCN=C(N)N)C(=O)N[C@@H](CCCCN)C(N)=O,/,/,/,/,15%,/
CCOc1ccc(CCNC(=O)C2CCN(C(=O)N3CC(CC)Oc4ccccc43)CC2)cc1 (stereo unspecified),15µM*,15µM*,0%,4%,6%,/
CCOc1cc(/C=N/NC(=O)c2cc(C)n(-c3ccc(F)cc3)c2C)ccc1O,16µM*,21µM*,?,0%,6%,11
SMILES,TDP1 cell CPT,DT40 TDP1 no CPT,TGFb inhibitor,HepG2 viability,TDP1 inh,IL-1B inflam inh
CCCCn1c(=N)c(S(=O)(=O)c2ccc(Cl)cc2)cc2c(=O)n3cccc(C)c3nc21,/,/,-2%,0%,/,/
COc1cc(NC(=S)NC(C)(C)C)c(OC)cc1Cl,?,-17%,?,-38%,-8%,49
CCOC(=O)N1CCC(NC(=O)c2cnn(-c3cccc(Cl)c3C)c2C2CCN(C(=O)OC(C)(C)C)CC2)CC1,-15%,-10%,-5%,-1%,-1%,/
Cc1coc2cc3oc(=O)ccc3cc12,-1%,-19%,4%,2%,/,?
CCOC(=O)C1CCCN(C(=O)c2ccc3c(c2)N(Cc2ccccc2)C(=O)c2ccccc2S3=O)C1 (stereo unspecified),?,18µM*,10µM*,-1%,0%,0
Cc1ccc(-c2nc3ccccc3s2)cc1S(=O)(=O)N1CCCC1,13µM*,?,?,2%,-4%,-6
COc1cccc([C@@H]2Oc3ccc(OC)cc3C[C@H]2OC(=O)Nc2cc(OC)c(OC)c(OC)c2)c1,/,/,/,/,11%,/
Cc1ccc(S(=O)(=O)N2CCN(C(=O)COC(=O)c3cncc(Br)c3)CC2)c(C)c1,-2%,-19%,12%,-4%,-2%,1
Cc1ccc(C2(O)CN(c3ccccc3C)C3=[N+]2CCS3)cc1 (stereo unspecified),12µM*,18µM*,3%,6%,3%,30
COc1ccc(S(=O)(=O)Nc2cccc3cccnc23)c([N+](=O)[O-])c1,/,/,?,-41%,1%,/
O=c1c2c(-c3ccccc3)csc2ncn1/N=C/c1cn(-c2ccccc2)nc1-c1cccs1,/,/,11%,0%,2%,/
CCOC(=O)c1c(C)[nH]c(C(=O)OCC(=O)Nc2sc(C(=O)N(C)C)c(C)c2C(=O)OCC)c1C,?,23µM*,-3%,0%,/,-51*
O=C(COc1ccc(F)cc1)Nc1nc(-c2ccccn2)cs1,7.3µM*,7.3µM*,?,-1%,8%,21
CC(=O)Nc1nonc1-c1nnc(SCc2ccc(F)cc2)n1C,-21%,?,3%,-6%,1%,/
